Assay outcomes deposited in PubChem BioAssay by National Center for Advancing Translational Sciences (NCATS).
HCV inh – qHTS Assay for Inhibitors of Hepatitis C Virus (HCV); Potency, µM (series often up to 41.8 µM), for inactives: top-dose activity change, negative = inhibition, hits mostly inhibitors; 3.4% of 340,000 active; Huh7.5.1 HCVcc-Cre infection, luciferase reporter, 44 h; note: potency is the fitted concentration of half-maximal effect
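Cells (1,000/well) were plated 4 h before compound, then infected with HCVcc-Cre virus (~0.5 moi). After 44 h further culture, infection was read as luciferase luminescence following a 15 min substrate incubation at room temperature.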
Marburg entry inh – qHTS for inhibitors of binding or entry into cells for Marburg Virus; Potency, µM (series often up to 37.8 µM), inactives show top-dose activity change, negative = inhibition, usual class: inhibitors; Marburg virus pseudotyped entry inhibition, cell reporter; AID 540276, 2011; 1.8% of 300,000 active; calls by dose curve; tested in HEK293 cells; note: potency is the fitted concentration of half-maximal effect
FMDV inh – High Throughput Screening for Foot and Mouth Disease Virus Antivirals; FMDV antiviral cell-based qHTS; Potency, µM (titrated, usually from 57.9 µM), without a hit: top-dose activity change, negative = inhibition, usual class: inhibitors; 1.2% of 410,000 active; calls by dose curve; tested in HEK293T cells; note: read-out not given here; potency is the fitted concentration of half-maximal effect; nearly all actives have a fitted effect of over 45% in size
FBPA Giardia inh – qHTS Assay for Inhibitors of Fructose-1,6-bisphosphate Aldolase from Giardia Lamblia; purified Giardia FBPA; Potency, µM (highest dose often 59.6 µM), for inactives: at the top dose activity, negative = inhibition, hits mostly inhibitors; A8B2U2; 0.71% of 290,000 active; note: potency is the fitted concentration of half-maximal effect; nearly all actives have a fitted effect of over 55% in size
Target sequence (A8B2U2 whole entry, looked up): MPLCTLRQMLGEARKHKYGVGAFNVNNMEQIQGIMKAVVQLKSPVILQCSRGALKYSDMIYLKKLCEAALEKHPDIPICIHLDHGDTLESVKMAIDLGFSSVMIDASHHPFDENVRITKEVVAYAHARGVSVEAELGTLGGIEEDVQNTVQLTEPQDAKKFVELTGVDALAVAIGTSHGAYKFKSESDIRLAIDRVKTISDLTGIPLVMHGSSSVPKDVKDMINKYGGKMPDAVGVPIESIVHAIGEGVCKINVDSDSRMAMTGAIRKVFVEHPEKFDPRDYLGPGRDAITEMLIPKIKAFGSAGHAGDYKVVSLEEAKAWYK
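40 nM FBPA preincubated 10 min at RT with compound (up to 57.5 uM final), then substrate plus GAPDH/TPI/NAD/arsenate coupling and diaphorase/resazurin added. Fluorescence read after 20 min at RT, 525/598 nm.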
HCMV inh – qHTS Assay for inhibitors of the human cytomegalovirus (HCMV) | HFF cells, HCMV-luciferase reporter, 72 h; stronger effect = lower value | activity change, negative = inhibition, % at 57.5 µM | 4.5% of 410,000 active | AID 1259415, 2018; in the data active = activity change below about -60%; inconclusive = no clear call, values can overlap the other calls; inactive = above about -39%
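HFF cells seeded 16 h at 37C, treated with compounds, infected with luciferase-reporter HCMV at MOI 1 PFU/cell; luciferase read at 72 h post infection, normalized to buffer-only and Salinomycin controls.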
Lassa entry inh – qHTS for Inhibitors of binding or entry into cells for Lassa Virus; Lassa virus pseudotype entry inhibition, cell reporter; Potency, µM (doses to about 37.9 µM), without a hit: top-dose activity change, negative = inhibition, most hits filed as inhibitors; 1.2% of 300,000 active; AID 540256, 2011; calls by dose curve; tested in HEK293 cells; note: potency is the fitted concentration of half-maximal effect; nearly all actives have a fitted effect of over 50% in size
Numbers without * were called inactive; ? = inconclusive; / = no result given; + = active, no number; [ ] = remark or other dose. This is a sample that favours compounds with a hit; in the whole collection about 8.3% have one here. Unless noted, calls come from the whole dose curve; as a rule, active = well fitted curve in the direction sought with a large enough effect; inconclusive = small, poorly fitted or top-dose-only effect, or another doubt; inactive = no such curve, though single readings can be large; an effect the other way counts as inactive or inconclusive. % is set by controls: 0 for no effect and ±100 for the full control effect.

SMILES	HCV inh	Marburg entry inh	FMDV inh	FBPA Giardia inh	HCMV inh	Lassa entry inh
Cc1noc2ncnc(Sc3ccc(Cl)cc3)c12	?	?	?	-12%	-79*	-20%
CCCC[C@H]1CN2[C@@H](CC[C@@H](C)[C@@H]2c2ccc(Br)cc2)C(=O)O1	/	2%[14.2 µM]	/	/	/	/
CCCc1nc2ccccc2c(C(=O)OCC(=O)Nc2ccc(S(=O)(=O)N3CCOCC3)cc2)c1CC	8.9µM*	?	?	-1%	30	?
COc1ccc(O)c2c(=O)c3c(OC)cc4c(c3oc12)C1C=COC1O4 (stereo unspecified)	/	/	/	8%	-62*	/
CC(NS(=O)(=O)c1cccc(C(=O)NCc2ccncc2)c1)c1ccccc1 (stereo unspecified)	-9%	/	-4%	/	-100*	/
O=C(NNC(=O)c1cccnc1SCc1cccc([N+](=O)[O-])c1)c1ccccn1	?	3.2µM*	-20%	17%	-100*	?
Cc1cccc(NC(=O)N2CCN(C(=O)c3nsc4ccccc34)CC2)c1C	/	/	-20%	/	+	1%[46.1 µM]
CNC(=S)N/N=C/C1=CCC2CC1C2(C)C (stereo unspecified)	18%	3%	1%	-7%	64	1.3µM*
Nc1nc(Cl)nc2c1ncn2[C@@H]1O[C@H](COP(=O)(O)OP(=O)(O)OP(=O)(O)O)[C@@H](O)[C@H]1O	/	-26%	/	/	/	-18%
COc1ccc(NC(=O)Nc2cn(CC(C)C)c(=O)c3ccccc23)c(OC)c1	/	/	0%	/	-104*	14%[46.1 µM]
O=C(NCC1Cc2cccc(-c3ccccn3)c2O1)c1cnn2cccnc12 (stereo unspecified)	/	/	3%	/	/	/
COc1ccc(C(O)c2ncc(-c3ccccc3Cl)[nH]2)cc1F (stereo unspecified)	/	/	0%	/	-102*	/
CC(NCc1ccccc1O)C12CC3CC(CC(C3)C1)C2 (stereo unspecified)	-5%	/	?	-10%	-87*	/
O=S(=O)(c1ccccc1)N1CCC(O)(CSc2ccc(Cl)cc2)CC1	3.5µM*	?	?	3%	-35	?
COc1ccc(NC(=S)Nc2cc(C(F)(F)F)ccc2F)cc1	-12%	16%[46.1 µM]	0%	-7%	?	?
CCc1cccc(CC)c1NC(=O)COC(=O)CC1c2ccccc2CCN1S(=O)(=O)c1ccccc1 (stereo unspecified)	7.1µM*	?	-27%	-7%	-37	-3%
CC(=NCc1ccc(F)cc1)c1c(O)n(C)c(=O)n(C)c1=O	-13%	0.33µM*	-26%	1%	-25	-5%
O=C(Nc1cc(Cl)ccc1Cl)C1(c2cccs2)CCOCC1	/	/	-30%	/	11	?
CCc1ccc2[nH]c3nc(SCC(=O)NNC(=O)c4ccc(C(C)(C)C)cc4)nnc3c2c1	?	4.6µM*	-4%	7%	-106*	?
O=C(CSc1nc2c(sc3ccccc32)c(=O)n1-c1ccccc1)NCc1ccco1	0%	?	-7%	0%	-81*	?
O=C(C[n+]1ccc(C(=O)NCc2ccccc2)cc1)c1ccc2c(c1)OCCO2	8%	10%	-10%	-10%	-10	8%
COc1ccc(CCNC(=O)c2cnn(-c3nccc(-c4cccs4)n3)c2C)cc1OC	/	/	25%	/	/	/
COC(=O)C1(Cc2ccccc2)C=C2C(=C(C(C)C)C(=O)C2C)CN1 (stereo unspecified)	/	/	/	-26%	/	/
O=C(COc1ccc(Cl)cc1Cl)NNC(=S)Nc1ccc(F)cc1	0%	-9%	-6%	10%	-103*	-9%
